# Reference: paper PMC7862700, “An all-to-all approach to the identification of sequence-specific readers for epigenetic DNA modifications on cytosine”
# What was measured:
# Experiment in all cases: DAPPL (digital affinity profiling via proximity ligation, sequencing); 10 mM Tris-HCl pH 7.5, 50 mM NaCl, 1 mM DTT, 4% glycerol, room temperature, 30 min; GST-TFs on glutathione beads, 16-mer random dsDNA library, 0.1% formaldehyde crosslink after washing; high values mean tight binding
# Details in all cases: protein: recombinant; tags: N-terminal GST; dsDNA, one strand shown
# [1] = biological target: T1, FLI1 (Homo sapiens, UniProt Q01543 1-452)
# T1 sequence: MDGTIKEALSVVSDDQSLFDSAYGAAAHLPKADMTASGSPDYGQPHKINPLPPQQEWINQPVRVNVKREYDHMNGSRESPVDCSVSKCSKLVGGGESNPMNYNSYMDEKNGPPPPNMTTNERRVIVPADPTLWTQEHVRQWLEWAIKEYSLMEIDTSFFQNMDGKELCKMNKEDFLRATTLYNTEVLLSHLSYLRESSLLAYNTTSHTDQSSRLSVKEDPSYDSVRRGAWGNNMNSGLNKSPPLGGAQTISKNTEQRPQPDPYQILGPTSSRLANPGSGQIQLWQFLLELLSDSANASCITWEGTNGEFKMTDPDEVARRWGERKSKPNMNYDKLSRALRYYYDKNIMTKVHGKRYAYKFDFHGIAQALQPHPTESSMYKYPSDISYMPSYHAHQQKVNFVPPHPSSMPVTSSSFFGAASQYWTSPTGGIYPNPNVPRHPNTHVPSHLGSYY
# Procedure, shortened: (§1)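 The binding signal reported is, for every hexamer, its read frequency for a factor over its read frequency for the tag-only sample. Reads came from pools of yeast-expressed, GST-fused human transcription factors on glutathione beads, barcoded with DNA and mixed with that sample, which were incubated with 200 nmole of a random double-stranded 16-mer DNA library in Tris/NaCl/DTT/glycerol buffer at room temperature for 30 min. After washing, the pools were crosslinked with 0.1% formaldehyde, proximity-ligated with BsaI/T4 ligase for 1 h at 37 °C, PCR-amplified and sequenced on an Illumina NextSeq500.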
# [2] = biological target: T2, ELK1 (Homo sapiens, UniProt P19419 1-428)
# T2 sequence: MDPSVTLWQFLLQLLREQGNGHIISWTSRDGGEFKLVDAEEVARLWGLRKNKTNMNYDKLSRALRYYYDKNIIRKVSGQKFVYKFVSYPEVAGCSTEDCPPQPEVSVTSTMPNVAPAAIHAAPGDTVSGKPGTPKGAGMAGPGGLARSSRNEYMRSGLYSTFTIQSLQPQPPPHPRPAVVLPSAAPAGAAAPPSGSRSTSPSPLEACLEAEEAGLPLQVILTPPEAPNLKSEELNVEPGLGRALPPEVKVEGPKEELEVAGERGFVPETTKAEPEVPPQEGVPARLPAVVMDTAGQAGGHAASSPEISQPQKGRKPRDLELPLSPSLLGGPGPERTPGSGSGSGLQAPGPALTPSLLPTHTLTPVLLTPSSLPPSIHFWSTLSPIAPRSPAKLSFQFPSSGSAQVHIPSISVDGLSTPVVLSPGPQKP
# Procedure, shortened: as §1
# [3] = biological target: T3, GABPA (Homo sapiens, UniProt Q06546 1-454)
# T3 sequence: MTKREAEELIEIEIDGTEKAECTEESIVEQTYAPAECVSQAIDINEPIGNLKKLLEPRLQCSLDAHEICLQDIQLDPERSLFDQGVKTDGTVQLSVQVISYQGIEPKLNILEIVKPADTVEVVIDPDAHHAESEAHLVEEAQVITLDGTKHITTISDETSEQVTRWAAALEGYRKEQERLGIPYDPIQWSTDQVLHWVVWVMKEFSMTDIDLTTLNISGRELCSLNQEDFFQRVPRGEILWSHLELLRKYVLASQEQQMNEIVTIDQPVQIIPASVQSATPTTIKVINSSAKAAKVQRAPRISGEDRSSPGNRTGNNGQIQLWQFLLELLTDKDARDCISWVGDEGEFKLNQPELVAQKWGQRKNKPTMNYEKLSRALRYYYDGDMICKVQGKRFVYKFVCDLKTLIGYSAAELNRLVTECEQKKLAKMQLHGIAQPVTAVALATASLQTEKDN
# Procedure, shortened: as §1
# [4] = biological target: T4, ERG (Homo sapiens, UniProt P11308 1-479)
# T4 sequence: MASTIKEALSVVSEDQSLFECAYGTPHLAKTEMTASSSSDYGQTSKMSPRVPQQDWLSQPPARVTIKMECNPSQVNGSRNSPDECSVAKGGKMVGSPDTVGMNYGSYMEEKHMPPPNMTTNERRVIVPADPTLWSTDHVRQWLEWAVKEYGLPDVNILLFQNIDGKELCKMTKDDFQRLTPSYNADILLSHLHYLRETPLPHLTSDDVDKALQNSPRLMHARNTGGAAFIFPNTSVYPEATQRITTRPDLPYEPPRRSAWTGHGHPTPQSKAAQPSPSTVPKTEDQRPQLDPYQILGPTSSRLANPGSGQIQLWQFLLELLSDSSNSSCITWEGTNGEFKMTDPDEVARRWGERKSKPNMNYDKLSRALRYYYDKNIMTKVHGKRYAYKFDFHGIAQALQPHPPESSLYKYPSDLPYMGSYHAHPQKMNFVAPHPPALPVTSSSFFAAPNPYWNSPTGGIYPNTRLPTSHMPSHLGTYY
# Procedure, shortened: as §1
# [5] = biological target: ELF1 (Homo sapiens, UniProt P32519 1-619)
# ELF1, sequence (P32519 whole entry): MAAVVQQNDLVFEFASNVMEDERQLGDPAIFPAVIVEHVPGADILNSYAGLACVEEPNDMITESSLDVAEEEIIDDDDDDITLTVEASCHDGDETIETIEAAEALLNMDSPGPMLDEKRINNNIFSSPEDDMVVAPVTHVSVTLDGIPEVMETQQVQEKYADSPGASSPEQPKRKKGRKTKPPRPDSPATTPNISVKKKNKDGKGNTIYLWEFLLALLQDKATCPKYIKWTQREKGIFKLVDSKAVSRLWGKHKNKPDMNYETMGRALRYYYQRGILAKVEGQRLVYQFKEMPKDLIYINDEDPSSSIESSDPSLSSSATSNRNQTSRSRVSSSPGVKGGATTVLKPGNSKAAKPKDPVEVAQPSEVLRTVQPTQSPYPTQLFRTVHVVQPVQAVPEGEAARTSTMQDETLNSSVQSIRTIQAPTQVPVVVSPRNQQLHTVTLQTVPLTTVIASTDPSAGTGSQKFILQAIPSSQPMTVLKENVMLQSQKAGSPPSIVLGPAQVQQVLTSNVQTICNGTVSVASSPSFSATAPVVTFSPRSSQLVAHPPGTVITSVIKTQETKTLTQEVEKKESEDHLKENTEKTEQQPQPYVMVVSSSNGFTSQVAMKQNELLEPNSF
# Procedure, shortened: as §1
# [6] = biological target: T5, EHF (Homo sapiens, UniProt Q9NZC4 1-300)
# T5 sequence: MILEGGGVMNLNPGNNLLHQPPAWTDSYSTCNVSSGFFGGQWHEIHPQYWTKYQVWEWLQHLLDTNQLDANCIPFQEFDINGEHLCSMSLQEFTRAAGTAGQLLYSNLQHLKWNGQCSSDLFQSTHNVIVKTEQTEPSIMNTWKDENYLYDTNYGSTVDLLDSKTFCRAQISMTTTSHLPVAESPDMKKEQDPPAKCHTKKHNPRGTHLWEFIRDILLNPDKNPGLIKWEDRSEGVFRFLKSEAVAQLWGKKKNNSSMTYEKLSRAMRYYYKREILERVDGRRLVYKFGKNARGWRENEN
# Procedure, shortened: as §1
# [7] = biological target: SPI1 (Homo sapiens, UniProt P17947 1-270)
# Procedure, shortened: as §1
# [8] = biological target: SPIB (Homo sapiens, UniProt Q01892 1-262)
# SPIB, sequence (Q01892 whole entry): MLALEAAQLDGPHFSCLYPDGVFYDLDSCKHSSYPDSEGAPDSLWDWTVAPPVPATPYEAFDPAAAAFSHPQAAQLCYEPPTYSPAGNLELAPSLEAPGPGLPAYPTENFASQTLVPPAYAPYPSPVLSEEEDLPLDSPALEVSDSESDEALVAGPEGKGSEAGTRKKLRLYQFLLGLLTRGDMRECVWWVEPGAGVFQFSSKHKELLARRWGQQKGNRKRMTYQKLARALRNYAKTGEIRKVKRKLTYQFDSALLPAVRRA
# Procedure, shortened: as §1
# [9] = biological target: T6, ELK3 (Homo sapiens, UniProt P41970 1-407)
# T6 sequence: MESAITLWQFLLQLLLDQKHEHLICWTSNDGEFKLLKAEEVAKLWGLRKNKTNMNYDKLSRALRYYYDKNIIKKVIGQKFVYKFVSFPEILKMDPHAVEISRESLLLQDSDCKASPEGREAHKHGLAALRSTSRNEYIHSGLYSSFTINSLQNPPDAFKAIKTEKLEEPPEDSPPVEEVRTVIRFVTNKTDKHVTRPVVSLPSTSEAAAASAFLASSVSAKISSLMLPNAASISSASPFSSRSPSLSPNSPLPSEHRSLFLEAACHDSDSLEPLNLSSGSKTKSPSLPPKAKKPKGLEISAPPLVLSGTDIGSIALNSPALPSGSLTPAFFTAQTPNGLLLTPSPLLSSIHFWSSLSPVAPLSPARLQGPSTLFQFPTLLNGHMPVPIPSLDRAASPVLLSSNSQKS
# Procedure, shortened: as §1
# [10] = biological target: T7, FEV (Homo sapiens, UniProt Q99581 1-238)
# T7 sequence: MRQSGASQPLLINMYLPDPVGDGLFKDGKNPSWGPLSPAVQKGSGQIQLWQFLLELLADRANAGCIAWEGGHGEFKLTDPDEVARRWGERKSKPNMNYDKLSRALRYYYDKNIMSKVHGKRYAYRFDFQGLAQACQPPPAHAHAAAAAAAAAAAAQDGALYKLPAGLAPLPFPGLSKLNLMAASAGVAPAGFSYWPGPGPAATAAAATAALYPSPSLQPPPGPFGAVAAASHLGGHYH
# Procedure, shortened: as §1
# [11] = biological target: ETV5 (Homo sapiens, UniProt P41161 1-510)
# ETV5, sequence (P41161 whole entry): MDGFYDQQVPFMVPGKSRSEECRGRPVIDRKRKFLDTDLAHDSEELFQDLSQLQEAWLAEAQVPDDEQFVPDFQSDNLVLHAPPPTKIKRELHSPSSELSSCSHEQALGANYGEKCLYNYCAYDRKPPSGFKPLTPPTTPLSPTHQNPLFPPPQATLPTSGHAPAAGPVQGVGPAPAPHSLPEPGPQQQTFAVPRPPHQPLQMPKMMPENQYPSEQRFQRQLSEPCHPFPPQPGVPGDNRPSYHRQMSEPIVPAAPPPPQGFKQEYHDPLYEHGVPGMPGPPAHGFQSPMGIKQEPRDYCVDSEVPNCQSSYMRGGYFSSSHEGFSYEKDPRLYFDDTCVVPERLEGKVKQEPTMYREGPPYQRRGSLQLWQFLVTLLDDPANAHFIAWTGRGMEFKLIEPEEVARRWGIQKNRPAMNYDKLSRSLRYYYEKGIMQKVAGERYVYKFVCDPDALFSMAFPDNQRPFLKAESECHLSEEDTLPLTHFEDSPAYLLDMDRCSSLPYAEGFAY
# Procedure, shortened: as §1
# [12] = biological target: T8, SPIC (Homo sapiens, UniProt Q8N5J4 1-248)
# T8 sequence: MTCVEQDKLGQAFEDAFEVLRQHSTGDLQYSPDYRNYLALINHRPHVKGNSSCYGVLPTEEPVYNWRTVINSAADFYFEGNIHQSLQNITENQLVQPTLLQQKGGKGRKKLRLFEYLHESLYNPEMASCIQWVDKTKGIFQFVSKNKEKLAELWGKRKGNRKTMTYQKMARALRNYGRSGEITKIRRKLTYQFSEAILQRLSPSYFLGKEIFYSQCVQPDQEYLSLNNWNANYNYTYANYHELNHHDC
# Procedure, shortened: as §1
# [13] = biological target: ELF4 (Homo sapiens, UniProt Q99607 1-663)
# ELF4, sequence (Q99607 whole entry): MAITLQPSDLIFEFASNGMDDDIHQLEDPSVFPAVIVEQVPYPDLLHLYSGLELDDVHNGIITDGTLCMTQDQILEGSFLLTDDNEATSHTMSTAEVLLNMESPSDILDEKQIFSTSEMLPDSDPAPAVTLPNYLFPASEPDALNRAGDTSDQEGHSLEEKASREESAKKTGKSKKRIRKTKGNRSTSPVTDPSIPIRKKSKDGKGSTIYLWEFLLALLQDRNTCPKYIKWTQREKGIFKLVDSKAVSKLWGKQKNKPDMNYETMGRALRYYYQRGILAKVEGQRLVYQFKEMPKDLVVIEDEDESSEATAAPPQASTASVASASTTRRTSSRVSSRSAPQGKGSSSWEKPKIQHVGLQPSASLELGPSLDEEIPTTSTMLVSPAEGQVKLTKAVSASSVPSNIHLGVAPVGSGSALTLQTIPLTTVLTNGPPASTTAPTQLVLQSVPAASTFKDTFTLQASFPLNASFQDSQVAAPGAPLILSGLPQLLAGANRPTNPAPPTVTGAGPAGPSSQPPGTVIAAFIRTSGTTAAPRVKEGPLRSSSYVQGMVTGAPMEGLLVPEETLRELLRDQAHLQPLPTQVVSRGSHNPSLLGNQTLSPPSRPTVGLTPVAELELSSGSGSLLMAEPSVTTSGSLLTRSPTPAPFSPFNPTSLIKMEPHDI
# Procedure, shortened: as §1
# [14] = biological target: ETV1 (Homo sapiens, UniProt P50549 1-477)
# ETV1, sequence (P50549 whole entry): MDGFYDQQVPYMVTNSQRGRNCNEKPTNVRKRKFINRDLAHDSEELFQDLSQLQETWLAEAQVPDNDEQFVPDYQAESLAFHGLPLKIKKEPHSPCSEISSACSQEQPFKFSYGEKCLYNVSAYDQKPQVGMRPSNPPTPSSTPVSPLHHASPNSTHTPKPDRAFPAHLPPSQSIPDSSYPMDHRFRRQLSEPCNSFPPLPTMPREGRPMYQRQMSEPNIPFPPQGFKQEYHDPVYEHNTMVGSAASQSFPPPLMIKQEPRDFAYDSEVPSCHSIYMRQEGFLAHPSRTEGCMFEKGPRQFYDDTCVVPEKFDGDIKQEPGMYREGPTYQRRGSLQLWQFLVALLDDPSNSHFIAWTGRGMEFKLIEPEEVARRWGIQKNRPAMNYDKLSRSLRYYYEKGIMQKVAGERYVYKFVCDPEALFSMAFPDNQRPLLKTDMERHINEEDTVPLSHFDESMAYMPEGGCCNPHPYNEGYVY
# Procedure, shortened: as §1
# [15] = biological target: T9, ERF (Homo sapiens, UniProt P50548 1-548)
# T9 sequence: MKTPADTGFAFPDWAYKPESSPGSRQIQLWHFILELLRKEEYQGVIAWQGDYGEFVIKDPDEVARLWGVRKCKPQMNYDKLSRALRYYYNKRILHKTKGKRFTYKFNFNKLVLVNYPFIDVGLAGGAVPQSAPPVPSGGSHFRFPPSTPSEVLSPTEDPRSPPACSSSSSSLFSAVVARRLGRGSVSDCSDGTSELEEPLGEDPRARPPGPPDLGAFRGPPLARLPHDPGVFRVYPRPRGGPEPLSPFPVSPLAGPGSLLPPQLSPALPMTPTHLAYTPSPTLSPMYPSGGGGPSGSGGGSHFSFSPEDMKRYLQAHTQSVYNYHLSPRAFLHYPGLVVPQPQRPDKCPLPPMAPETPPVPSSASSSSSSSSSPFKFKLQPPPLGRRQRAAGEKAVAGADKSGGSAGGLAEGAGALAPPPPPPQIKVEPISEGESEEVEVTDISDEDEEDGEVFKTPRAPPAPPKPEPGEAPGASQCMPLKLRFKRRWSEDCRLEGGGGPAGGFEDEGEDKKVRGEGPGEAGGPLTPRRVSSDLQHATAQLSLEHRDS
# Procedure, shortened: as §1
# [16] = biological target: T10, ETV3L (Homo sapiens, UniProt Q6ZN32 1-361)
# T10 sequence: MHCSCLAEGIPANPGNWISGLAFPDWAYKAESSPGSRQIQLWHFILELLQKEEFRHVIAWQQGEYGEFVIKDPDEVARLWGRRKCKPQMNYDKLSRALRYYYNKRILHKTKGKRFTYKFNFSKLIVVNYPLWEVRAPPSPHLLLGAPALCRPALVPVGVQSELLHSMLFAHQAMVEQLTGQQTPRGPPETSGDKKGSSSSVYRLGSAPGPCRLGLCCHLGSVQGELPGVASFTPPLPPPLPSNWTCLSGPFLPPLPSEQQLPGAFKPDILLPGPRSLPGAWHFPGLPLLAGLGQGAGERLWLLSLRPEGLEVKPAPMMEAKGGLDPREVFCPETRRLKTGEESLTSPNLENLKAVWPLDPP
# Procedure, shortened: as §1
# [17] = biological target: T11, ETS2 (Homo sapiens, UniProt P15036 1-469)
# T11 sequence: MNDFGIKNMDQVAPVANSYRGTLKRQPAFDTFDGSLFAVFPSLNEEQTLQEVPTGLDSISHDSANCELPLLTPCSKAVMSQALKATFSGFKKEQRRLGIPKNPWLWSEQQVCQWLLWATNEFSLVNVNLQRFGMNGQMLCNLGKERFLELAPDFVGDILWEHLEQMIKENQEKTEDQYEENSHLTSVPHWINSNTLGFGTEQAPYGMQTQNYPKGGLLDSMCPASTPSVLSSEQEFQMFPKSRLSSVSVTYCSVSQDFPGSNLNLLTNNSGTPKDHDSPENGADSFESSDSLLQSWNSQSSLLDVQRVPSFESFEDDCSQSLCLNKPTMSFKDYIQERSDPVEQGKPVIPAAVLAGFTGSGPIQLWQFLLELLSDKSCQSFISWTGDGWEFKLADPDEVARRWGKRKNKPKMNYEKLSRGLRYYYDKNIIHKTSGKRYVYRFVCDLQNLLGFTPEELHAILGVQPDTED
# Procedure, shortened: as §1
# [18] = biological target: T12, ETV3 (Homo sapiens, UniProt P41162-2 1-143)
# T12 sequence: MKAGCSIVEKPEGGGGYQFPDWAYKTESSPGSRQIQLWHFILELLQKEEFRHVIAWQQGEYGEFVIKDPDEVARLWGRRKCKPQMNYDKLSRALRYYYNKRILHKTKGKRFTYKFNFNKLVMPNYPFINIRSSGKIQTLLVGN
# Procedure, shortened: as §1
# [19] = biological target: ETV6 (Homo sapiens, UniProt P41212 1-452)
# ETV6, sequence (P41212 whole entry): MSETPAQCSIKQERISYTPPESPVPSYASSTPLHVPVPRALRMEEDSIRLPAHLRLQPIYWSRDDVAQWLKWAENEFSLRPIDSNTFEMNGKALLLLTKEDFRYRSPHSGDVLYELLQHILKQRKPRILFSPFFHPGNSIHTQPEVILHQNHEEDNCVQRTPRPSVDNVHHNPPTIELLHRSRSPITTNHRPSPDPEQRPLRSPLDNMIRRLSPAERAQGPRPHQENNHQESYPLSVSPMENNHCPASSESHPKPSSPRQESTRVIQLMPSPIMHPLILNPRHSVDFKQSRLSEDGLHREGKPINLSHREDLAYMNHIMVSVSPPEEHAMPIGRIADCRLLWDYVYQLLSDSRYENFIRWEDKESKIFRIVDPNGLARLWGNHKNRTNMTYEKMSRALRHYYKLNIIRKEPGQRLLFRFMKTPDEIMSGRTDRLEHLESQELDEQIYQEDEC
# Procedure, shortened: as §1
sequence,measurement,setting,value
ACATGG,binding signal,[1],"1.17 fold enrichment (6-mer frequency, TF over GST control)"
same,binding signal,[2],"1.13 fold enrichment (6-mer frequency, TF over GST control)"
same,binding signal,[3],"1.15 fold enrichment (6-mer frequency, TF over GST control)"
same,binding signal,[4],"1.16 fold enrichment (6-mer frequency, TF over GST control)"
same,binding signal,[5],"1.15 fold enrichment (6-mer frequency, TF over GST control)"
same,binding signal,[6],"1.1 fold enrichment (6-mer frequency, TF over GST control)"
same,binding signal,[7],"1.14 fold enrichment (6-mer frequency, TF over GST control)"
same,binding signal,[8],"1.04 fold enrichment (6-mer frequency, TF over GST control)"
same,binding signal,[9],"1.09 fold enrichment (6-mer frequency, TF over GST control)"
same,binding signal,[10],"1.04 fold enrichment (6-mer frequency, TF over GST control)"
same,binding signal,[11],"1.1 fold enrichment (6-mer frequency, TF over GST control)"
same,binding signal,[12],"1.18 fold enrichment (6-mer frequency, TF over GST control)"
same,binding signal,[13],"1.21 fold enrichment (6-mer frequency, TF over GST control)"
same,binding signal,[14],"1.14 fold enrichment (6-mer frequency, TF over GST control)"
same,binding signal,[15],"1.14 fold enrichment (6-mer frequency, TF over GST control)"
same,binding signal,[16],"1.19 fold enrichment (6-mer frequency, TF over GST control)"
same,binding signal,[17],"1.14 fold enrichment (6-mer frequency, TF over GST control)"
same,binding signal,[18],"1.13 fold enrichment (6-mer frequency, TF over GST control)"
same,binding signal,[19],"1.14 fold enrichment (6-mer frequency, TF over GST control)"
